Results published in PubChem BioAssay (NCATS).
Records with an inconclusive call do not appear. More than one record can exist for a structure, and the calls need not agree. The source made the active and inactive calls. Calls come from the whole dose curve; as a rule, active = well fitted inhibition curve with a large enough effect; inconclusive = small, poorly fitted or top-dose-only effect; inactive = flat fitted curve, though single readings scatter.

molecular target: Voltage-gated inwardly rectifying potassium channel KCNH2 (Homo sapiens) (UniProt Q12809); experiment: qHTS Assay for Small Molecule Inhibitors of the Human hERG Channel Activity (AID 588834); conditions: U2OS BacMam hERG, FluxOR thallium flux fluorescence; series mostly up to 46.1 µM; activity change, negative = inhibition: at the top concentration;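 note: lower thallium flux fluorescence means stronger hERG block; nearly all actives have a fitted effect of over 50% in size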; for activity change, negative = inhibition: top concentration of the series differs between compounds
Procedure, shortened: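 Thallium-flux (FluxOR) read-out on FDSS: fluorescence read 10 s before and 2 min after stimulation buffer. hERG-BacMam-transduced U2OS cells, compound exposure about 10 min. AC50 by standard Hill equation.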
% is set by controls: 0 for no effect and ±100 for the full control effect; potency is the fitted concentration of half-maximal effect.

Chain of Voltage-gated inwardly rectifying potassium channel KCNH2 (Homo sapiens) (Q12809 whole entry, looked up): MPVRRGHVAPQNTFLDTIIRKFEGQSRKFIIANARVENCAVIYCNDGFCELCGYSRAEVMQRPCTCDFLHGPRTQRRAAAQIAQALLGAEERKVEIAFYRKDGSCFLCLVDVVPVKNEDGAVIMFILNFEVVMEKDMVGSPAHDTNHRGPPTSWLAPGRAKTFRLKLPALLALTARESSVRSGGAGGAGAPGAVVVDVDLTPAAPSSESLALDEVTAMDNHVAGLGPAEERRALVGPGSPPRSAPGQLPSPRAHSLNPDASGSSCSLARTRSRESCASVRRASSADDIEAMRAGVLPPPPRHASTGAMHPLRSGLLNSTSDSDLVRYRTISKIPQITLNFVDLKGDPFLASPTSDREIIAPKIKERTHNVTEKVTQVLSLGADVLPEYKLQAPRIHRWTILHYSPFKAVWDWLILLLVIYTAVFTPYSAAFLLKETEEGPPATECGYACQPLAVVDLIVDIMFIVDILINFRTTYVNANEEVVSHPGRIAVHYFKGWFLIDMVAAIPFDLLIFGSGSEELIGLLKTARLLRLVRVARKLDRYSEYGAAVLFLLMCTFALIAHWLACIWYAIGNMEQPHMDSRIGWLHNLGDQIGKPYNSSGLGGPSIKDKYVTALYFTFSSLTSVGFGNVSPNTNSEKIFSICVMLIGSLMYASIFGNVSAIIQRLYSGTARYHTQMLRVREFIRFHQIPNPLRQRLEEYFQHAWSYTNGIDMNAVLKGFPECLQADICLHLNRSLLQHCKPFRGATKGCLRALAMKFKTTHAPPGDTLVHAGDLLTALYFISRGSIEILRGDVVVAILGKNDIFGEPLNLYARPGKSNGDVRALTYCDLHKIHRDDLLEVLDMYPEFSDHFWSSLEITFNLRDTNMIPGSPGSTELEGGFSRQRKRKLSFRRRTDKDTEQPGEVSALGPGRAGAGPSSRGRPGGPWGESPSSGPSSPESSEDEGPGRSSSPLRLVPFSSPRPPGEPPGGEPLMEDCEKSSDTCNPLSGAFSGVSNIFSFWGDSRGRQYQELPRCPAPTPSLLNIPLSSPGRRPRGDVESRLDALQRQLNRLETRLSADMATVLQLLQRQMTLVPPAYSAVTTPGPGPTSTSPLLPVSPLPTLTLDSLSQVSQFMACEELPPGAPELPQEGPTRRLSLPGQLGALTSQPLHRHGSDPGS

Row | Compound | activity change, negative = inhibition | Potency
1 | O=c1[nH]c2cc([N+](=O)[O-])c([N+](=O)[O-])cc2[nH]c1=O | 12.2% (inactive) | 
2 | CN1[C@@H](CC(=O)c2ccccc2)CCC[C@H]1C[C@H](O)c1ccccc1 |  | 1.41 µM (active)
3 | C=CC(N)CCC(=O)O (centres undefined) |  | inactive
4 | CCCCCCCCCCCC(=O)[O][Sn]([CH2]CCC)([CH2]CCC)[O]C(=O)CCCCCCCCCCC | -8.79% (inactive) | 
5 | CN1CCc2cc(NC(=O)Nc3cccnc3)ccc21 | 25% (inactive) | 
6 | CN(C)c1ccc(C(=C2C=CC(=[N+](C)C)C=C2)c2ccccc2)cc1 |  | 7.08 µM (active)
7 | C=C/C(C)=C/[C@@]1(C)SC(=O)C(C)=C1O | 5.86% (inactive) | 
8 | N#C/C(=C\c1ccc(O)c(O)c1)C(=O)c1ccc(O)c(O)c1 | 24.3% (inactive) | 
9 | CC1(C)C[C@@H]1C(=O)N/C(=C\CCCCSC[C@H](N)C(=O)O)C(=O)O |  | inactive
10 | O=C1NC(O)=NC1(c1ccccc1)c1ccccc1 | 2.46% (inactive) | 
11 | Cc1ccc(C(=O)c2ccc(CC(=O)O)n2C)cc1 | 0.0928% [at 20.6 µM] (inactive) | 
12 | O=C(O)c1cc(=O)c2c(Cl)cc(Cl)cc2[nH]1 | -2.65% (inactive) | 
13 | N#C/C(=C\c1ccc(O)c(O)c1)C(=O)NCc1ccccc1 |  | 12.6 µM (active)
14 | O=C(O)CCCC[C@@H]1CCSS1 | 21.6% (inactive) | 
15 | Cc1ccccc1CNc1ncnc2c1ncn2C1OC(CO)C(O)C1O (centres undefined) | 1.52% (inactive) | 
16 | CCCCC1C(=O)N(c2ccccc2)N(c2ccc(O)cc2)C1=O (centres undefined) | -0.392% [at 20.6 µM] (inactive) | 
17 | C#CCN1C(C)=C(C(=O)OC)C(c2cccc([N+](=O)[O-])c2)C(C(=O)OCC)=C1C (centres undefined) | 0% (inactive) | 
18 | CN1CCc2ccccc2Cc2[nH]c3ccccc3c2CC1 |  | 8.91 µM (active)
19 | CC(C(=O)O)c1ccc2c(c1)[nH]c1ccc(Cl)cc12 (centres undefined) | -10.3% (inactive) | 
